Experimental findings from PubChem BioAssay (NCI) are described below.

Some test systems named below: RPMI-8226 leukemia; OVCAR-8 ovarian; OVCAR-4 ovarian; SK-OV-3 ovarian; IGROV1 ovarian; OVCAR-3 ovarian; HS 578T breast; NCI/ADR-RES ovarian; T-47D breast; OVCAR-5 ovarian.
Holding throughout (assay): NCI-60 one-dose screen, 48 h (100 = growth as untreated, 0 = no growth, -100 = all killed)
What all share (conditions): 10 µM

About 83,000 compounds went through this panel and 20% of them were active in at least one assay; those are over-represented in the sample as a whole.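 Single-dose data. Exposure time 48 hours. Values below 10 considered active.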 A number with no mark means an inactive call. Calls of active or inactive are those of the source.

As for `Cc1cc2ccccc2nc1-c1ccccc1F`, the growth with RPMI-8226 leukemia was 101%; in the assay with OVCAR-8 ovarian, 102%; in the assay on OVCAR-4 ovarian, 117%; in the assay on SK-OV-3 ovarian, 96.4%; with IGROV1 ovarian it was 129%; in the assay on OVCAR-3 ovarian, 105%. Besides, the growth is 106% in the assay with HS 578T breast and 112% in the assay on NCI/ADR-RES ovarian.

For the molecule `C[C@]12CC[C@@H]3c4ccc(O)cc4C[C@@H](O)[C@H]3[C@@H]1CC[C@@H]2O`, the growth was 103% in the assay on RPMI-8226 leukemia; 106% with OVCAR-8 ovarian; 116% in the assay on SK-OV-3 ovarian; 99.7% with IGROV1 ovarian; 114% in the assay with OVCAR-3 ovarian; 117% in the assay on HS 578T breast. Moreover, the growth is 113% in the assay on NCI/ADR-RES ovarian and 118% with T-47D breast.

`O=C(CCCCCCC(=O)Nc1cccnc1)NO`: the growth with RPMI-8226 leukemia is -14.9% (active); in the assay with OVCAR-4 ovarian it was 16.1%; with SK-OV-3 ovarian it was 78.9%; in the assay with IGROV1 ovarian, 31%; with OVCAR-3 ovarian it was 25.1%; with HS 578T breast it was 34.6%. Further, the figures for the growth in the assay on NCI/ADR-RES ovarian and in the assay with T-47D breast were 2.65% (active) and -28.7% (active), respectively.

On to `Cc1cc(C)c(NC(=O)c2sc3nc4c(cc3c2N)C(=O)CCC4)c(C)c1`, for which the growth is 31.8% with RPMI-8226 leukemia; 45.6% in the assay with OVCAR-8 ovarian; 10.4% in the assay on SK-OV-3 ovarian; 35.4% with IGROV1 ovarian; 13.2% in the assay with OVCAR-3 ovarian; 17.7% in the assay with HS 578T breast. The growth with NCI/ADR-RES ovarian was -8.04% (active); with T-47D breast it was 40.6%.

For the molecule `CN(C)C(=S)N/N=C\C=N/NC(=S)N(C)C`, the growth in the assay with RPMI-8226 leukemia is 0.534% (active); in the assay with OVCAR-5 ovarian it was 95.2%; in the assay on OVCAR-4 ovarian, -36.5% (active); in the assay with SK-OV-3 ovarian, 49.9%; with IGROV1 ovarian, -59.4% (active); in the assay on OVCAR-3 ovarian it was 9.87% (active). The growth is 74.5% with HS 578T breast, 51.3% with NCI/ADR-RES ovarian and 15% in the assay with T-47D breast.

In the case of `CCCC1(CC(=O)O)OCCc2c1[nH]c1ccccc21` (configuration not stated), the growth with RPMI-8226 leukemia is 99.9%; in the assay on OVCAR-5 ovarian, 88.6%; in the assay with OVCAR-4 ovarian, 74%; in the assay on SK-OV-3 ovarian, 217%; with IGROV1 ovarian, 114%; with OVCAR-3 ovarian, 109%. The values for the growth with HS 578T breast, with NCI/ADR-RES ovarian and with T-47D breast were 101%, 107% and 194%, respectively.

For `COc1cc([C@@H]2c3cc4c(cc3C(Br)[C@H]3COC(=O)[C@H]23)OCO4)cc(OC)c1OC` (some centres not stated), the growth in the assay with RPMI-8226 leukemia is -25.8% (active); in the assay with OVCAR-8 ovarian, -27.5% (active); in the assay on OVCAR-4 ovarian it was 17.3%; with SK-OV-3 ovarian, -18.4% (active); with IGROV1 ovarian, -21% (active); in the assay with OVCAR-3 ovarian, -81.5% (active). Also, the growth was -45.9% (active) with NCI/ADR-RES ovarian and 31.3% with T-47D breast.

With `C=C(NC(=O)C(=C)NC(=O)c1csc(C2=NC3c4csc(n4)C4NC(=O)c5csc(n5)C(C(C)(O)C(C)O)NC(=O)C5CSC(=N5)/C(=C/C)NC(=O)C(C(C)O)NC(=O)c5csc(n5)C3(CC2)NC(=O)C(C)NC(=O)C(=C)NC(=O)C(=C)NC(=O)C(C(C)C)NC2C=Cc3c(C(C)O)cc(nc3C2O)C(=O)OC4C)n1)C(N)=O` (configuration not stated), the growth with RPMI-8226 leukemia is -37.1% (active); in the assay with OVCAR-5 ovarian it was 52.6%; in the assay on OVCAR-4 ovarian it was 6.53% (active); in the assay with SK-OV-3 ovarian it was 61.9%; in the assay on IGROV1 ovarian, -18.1% (active); in the assay on OVCAR-3 ovarian, 13.4%. Also, the growth in the assay on HS 578T breast is 22%; with NCI/ADR-RES ovarian, 77.2%; in the assay on T-47D breast, -6.42% (active).

Consider `Nc1ncn(C2OC(CO)C(O)C2O)c(=O)n1` (configuration not stated), for which the growth is -25.4% (active) with RPMI-8226 leukemia; 85.9% with OVCAR-5 ovarian; -30.3% (active) in the assay on OVCAR-4 ovarian; 12.3% with SK-OV-3 ovarian; -39.8% (active) in the assay on IGROV1 ovarian; -13.7% (active) in the assay on OVCAR-3 ovarian. Moreover, the growth in the assay with HS 578T breast was 3.64% (active); in the assay on NCI/ADR-RES ovarian, 15.1%; in the assay with T-47D breast, 10.6%.

As for `COc1ccc(C2CC(c3ccc(N(C)C)cc3)=NN2c2ccc(S(N)(=O)=O)cc2)cc1` (configuration not stated), the growth with RPMI-8226 leukemia was 34.1%; in the assay on OVCAR-8 ovarian, 42.3%; in the assay with OVCAR-4 ovarian, 48.6%; with SK-OV-3 ovarian, 70.3%; in the assay with IGROV1 ovarian, 56.6%; in the assay with OVCAR-3 ovarian it was 54.7%. Further, the results for the growth in the assay on HS 578T breast and in the assay on T-47D breast were 96.7% and 36.9%, respectively.

Turning to `Cc1ccc(-c2n[nH]c(=O)c3noc(-c4ccc(C)cc4)c23)cc1`, the growth in the assay on RPMI-8226 leukemia is 11.8%; in the assay with OVCAR-8 ovarian it was 43.3%; in the assay with OVCAR-4 ovarian, 59.4%; in the assay on SK-OV-3 ovarian it was 21.4%; in the assay with IGROV1 ovarian, 53.5%; in the assay on OVCAR-3 ovarian it was -13.3% (active). Also, the growth is 21.9% in the assay on HS 578T breast, 32.5% in the assay with NCI/ADR-RES ovarian and 28.6% in the assay on T-47D breast.

Turning to `COc1ccc(N=C2C(=Nc3ccc(OC)cc3)N(c3ccc(N(C)C)cc3)C(=S)N2c2ccc(OC)cc2)cc1`, the growth in the assay on RPMI-8226 leukemia is -12.4% (active); in the assay with OVCAR-5 ovarian, 34.9%; in the assay on SK-OV-3 ovarian, 87.9%; in the assay on IGROV1 ovarian, 107%; in the assay on OVCAR-3 ovarian, 106%; in the assay with HS 578T breast, 19.6%. The growth is 95.8% in the assay on NCI/ADR-RES ovarian and 91.1% in the assay with T-47D breast.

Regarding `O=C1/C(=C/c2ccc([N+](=O)[O-])o2)Oc2ccccc21`, the growth was 2.87% (active) in the assay on OVCAR-8 ovarian; 8.57% (active) with OVCAR-5 ovarian; -68.6% (active) in the assay with OVCAR-4 ovarian; 84% with SK-OV-3 ovarian; -22.7% (active) in the assay on IGROV1 ovarian; -69.7% (active) in the assay with OVCAR-3 ovarian. The growth is 57.3% with HS 578T breast and 14.8% in the assay on NCI/ADR-RES ovarian.

In the case of `C/C(=N\Nc1nc2ccccc2s1)c1ccncn1`, the growth in the assay on RPMI-8226 leukemia was -26.4% (active); with OVCAR-5 ovarian, 38.9%; in the assay on OVCAR-4 ovarian, -12.3% (active); in the assay on SK-OV-3 ovarian it was 37.7%; with IGROV1 ovarian, -22.2% (active); in the assay on OVCAR-3 ovarian, 21.2%. Moreover, the growth in the assay with HS 578T breast is 73.5%; in the assay with NCI/ADR-RES ovarian, 22.9%; in the assay on T-47D breast, -0.411% (active).

As for `O=C(CNC(=O)OCc1ccccc1)NCC(=O)Oc1ccc([N+](=O)[O-])cc1`, the growth is 112% in the assay with RPMI-8226 leukemia; 109% in the assay with OVCAR-5 ovarian; 99.2% in the assay with OVCAR-4 ovarian; 100% with SK-OV-3 ovarian; 109% with IGROV1 ovarian; 111% in the assay on OVCAR-3 ovarian. Further, the growth in the assay on HS 578T breast was 137%; with NCI/ADR-RES ovarian, 96.2%; with T-47D breast, 103%.
